The values below come from PubChem BioAssay (EPA / NIEHS).

Calls of active or inactive are those of the source. The calls were made as follows: active = hit-call score of the fitted dose curve at least 0.9, where 1 is the maximum; inactive = score below 0.9.

Read-out in test [1]: Transforming growth factor beta 1 (TGFb1), TGFB1 (gene 7040)
Put plainly: BSK_KF3CT_TGFb1: BioMAP Diversity Plus: KF3CT Assay for Transforming growth factor beta 1 (TGFb1) Biomarker Activity (AID 2283072). To be noted: primary human keratinocytes with fibroblasts; actives raise or lower the signal. Put shortly: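 Primary human skin cells (keratinocytes, foreskin fibroblasts) were co-cultured, exposed to test chemical and sampled at 24 h. TGF-b1 levels were measured by ELISA and fitted bidirectionally relative to DMSO.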

Read-out in test [2]: C-C motif chemokine 2 (Homo sapiens) (UniProt P13500)
Put plainly: BSK_KF3CT_MCP1: BioMAP Diversity Plus: KF3CT Assay for Monocyte Chemoattractant Protein 1 (MCP1/CCL2) Biomarker Activity (AID 2283073). The settings on record: primary human keratinocytes with fibroblasts; actives raise or lower the signal. A digest of the protocol: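 Biomarker MCP-1 is measured by ELISA in primary human keratinocytes co-cultured with foreskin fibroblasts, 24 h after chemical treatment; DMSO serves as the negative control and activity baseline.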

Read-out in test [3]: Matrix Metallopeptidase 9 (MMP9), MMP9 (gene 4318)
Put plainly: BSK_KF3CT_MMP9: BioMAP Diversity Plus: KF3CT Assay for Matrix Metallopeptidase 9 (MMP9) Biomarker Activity (AID 2283074).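 As to AC50: MMP9 protein level quantified by ELISA in the co-culture.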 The settings on record: primary human keratinocytes with fibroblasts; actives raise or lower the signal. A digest of the protocol:
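Human keratinocyte/foreskin fibroblast co-culture; compound added; 24 h; MMP-9 by ELISA; bidirectional fit vs DMSO baseline.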

Read-out in test [4]: urokinase plasminogen activator (uPA), PLAU (gene 5328)
The test is described as follows: BSK_KF3CT_uPA: BioMAP Diversity Plus: KF3CT Assay for urokinase plasminogen activator (uPA) Biomarker Activity (AID 2283075). The settings on record: primary human keratinocytes with fibroblasts; actives raise or lower the signal. Put shortly:
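ELISA readout of uPA, analyzed for signal gain or loss relative to DMSO, from a human primary keratinocyte–foreskin fibroblast co-culture measured 24 h after chemical treatment.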

Read-out in test [5]: CD40, CD40 (gene 958)
The test is described as follows: BSK_LPS_CD40: BioMAP Diversity Plus: LPS Assay for CD40 Biomarker Activity (AID 2283076). To be noted: primary human HUVEC with PBMC; actives raise or lower the signal. A digest of the protocol:
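Using a multiplexed primary human co-culture (umbilical vein endothelium plus PBMC), CD40 was read by ELISA 24 h after dosing, with cytotoxicity tracked by sulforhodamine B staining of parallel cultures and activity fitted bidirectionally versus DMSO.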

Read-out in test [6]: E-selectin (Homo sapiens) (UniProt P16581)
Put plainly: BSK_LPS_Eselectin: BioMAP Diversity Plus: LPS Assay for Eselectin Biomarker Activity (AID 2283077). To be noted: primary human HUVEC with PBMC; actives raise or lower the signal. Put shortly: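 Dose chemical onto LPS-driven HUVEC/PBMC co-culture; after 24 h, run ELISA for E-selectin; fit up- and down-going responses relative to DMSO control.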

Read-out in test [7]: Interleukin-8 (IL8), CXCL8 (gene 3576)
Put plainly: BSK_LPS_IL8: BioMAP Diversity Plus: LPS Assay for Interleukin-8 (IL8) Biomarker Activity (AID 2283078). The settings on record: primary human HUVEC with PBMC; actives raise or lower the signal. A digest of the protocol:
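In this LPS system, chemical-treated human umbilical vein endothelium/PBMC co-cultures were harvested at 24 h for IL-8 ELISA.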

Test [8] can be described thus: BSK_LPS_SRB: Viability Assessment in the BioMAP Diversity Plus: LPS Assay (AID 2283079).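 Also: total protein by sulforhodamine B absorbance as a cytotoxicity measure; measured one day after compound addition; fitted in both directions against DMSO so loss or gain of signal counts.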 To be noted: primary human HUVEC with PBMC. Put shortly: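 Cytotoxicity endpoint in human endothelial–PBMC co-culture: 24 h exposure, then SRB (0.1%) staining, 560 nm read.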
Read-out in test [9]: Interleukin-1 alpha (IL1a), IL1A (gene 3552)
The test is described as follows: BSK_LPS_IL1a: BioMAP Diversity Plus: LPS Assay for Interleukin-1 alpha (IL1a) Biomarker Activity (AID 2283080). To be noted: primary human HUVEC with PBMC; actives raise or lower the signal. Put shortly:
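Primary human HUVEC and PBMC co-culture stimulated with LPS is dosed and harvested at 24 h. Both increases and decreases in ELISA-measured IL-1a are scored relative to DMSO.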

Read-out in test [10]: Monocyte Chemoattractant Protein-1 (MCP1), CCL2 (gene 6347)
Put plainly: BSK_LPS_MCP1: BioMAP Diversity Plus: LPS Assay for Monocyte Chemoattractant Protein-1 (MCP1) Biomarker Activity (AID 2283081).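 As to AC50: secreted MCP-1 protein quantified by ELISA in culture supernatant.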 The settings on record: primary human HUVEC with PBMC; actives raise or lower the signal. A digest of the protocol: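 Values derive from bidirectional fitting against DMSO of ELISA-measured MCP-1 in a human primary endothelial and mononuclear cell co-culture, 24 h after chemical addition under LPS activation.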

Test [11] can be described thus: BSK_LPS_PGE2: BioMAP Diversity Plus: LPS Assay for Prostaglandin E2 (PGE2) Biomarker Activity (AID 2283082). To be noted: primary human HUVEC with PBMC; actives raise or lower the signal. A digest of the protocol: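 LPS-activated HUVEC/PBMC co-culture; cmpd dosed, 24 h; PGE2 by ELISA; bidirectional fit vs DMSO; SRB (0.1%, TCA-fixed, 560 nm) in parallel plates for overt cytotox.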

Read-out in test [12]: Macrophage colony-stimulating factor (MCSF), CSF1 (gene 1435)
Put plainly: BSK_LPS_MCSF: BioMAP Diversity Plus: LPS Assay for Macrophage colony-stimulating factor (MCSF) Biomarker Activity (AID 2283083). To be noted: primary human HUVEC with PBMC; actives raise or lower the signal. A digest of the protocol: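 Bidirectional fit versus DMSO of ELISA-measured M-CSF in co-cultured human umbilical vein endothelial cells and PBMC, sampled 24 h after dosing.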

Read-out in test [13]: Tissue Factor, F3 (gene 2152)
Put plainly: BSK_LPS_TissueFactor: BioMAP Diversity Plus: LPS Assay for Tissue Factor Biomarker Activity (AID 2283084). To be noted: primary human HUVEC with PBMC; actives raise or lower the signal. A digest of the protocol:
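Read-out: CD142 ELISA, 24 h. System: LPS-driven human endothelial/PBMC co-culture. Analysis: up- or down-signal fitted against DMSO.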

Read-out in test [14]: Tumor necrosis factor (Homo sapiens) (UniProt P01375)
Put plainly: BSK_LPS_TNFa: BioMAP Diversity Plus: LPS Assay for Tumour Necrosis Factor alpha (TNFa) Biomarker Activity (AID 2283085). To be noted: primary human HUVEC with PBMC; actives raise or lower the signal. A digest of the protocol:
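Read-out is ELISA of TNFa in primary human endothelial cell–PBMC co-cultures at 24 h after compound. Activity in either direction was fitted against DMSO.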

Read-out in test [15]: Vascular cell adhesion molecule 1 (VCAM1), VCAM1 (gene 7412)
Put plainly: BSK_LPS_VCAM1: BioMAP Diversity Plus: LPS Assay for Vascular cell adhesion molecule 1 (VCAM1) Biomarker Activity (AID 2283086). The settings on record: primary human HUVEC with PBMC; actives raise or lower the signal. Put shortly:
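HUVEC + PBMC co-culture, LPS system; compound 24 h; VCAM-1 by ELISA; bidirectional fit vs DMSO control; parallel SRB (0.1%, TCA-fixed, 560 nm) for cytotoxicity.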

Read-out in another test: CD38, CD38 (gene 952)
The test is described as follows: BSK_SAg_CD38: BioMAP Diversity Plus: SAg Assay for CD38 Biomarker Activity (AID 2283087). To be noted: primary human HUVEC with PBMC; actives raise or lower the signal. A digest of the protocol: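 Human HUVEC plus PBMC co-culture stimulated with superantigen; CD38 measured by ELISA 24 h after chemical dosing. Fluorescence read-out, bidirectional fit against DMSO; cytotoxicity tracked in parallel by SRB and Alamar Blue.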

Read-out in test [16]: CD40, CD40 (gene 958)
Put plainly: BSK_SAg_CD40: BioMAP Diversity Plus: SAg Assay for CD40 Biomarker Activity (AID 2283088). To be noted: primary human HUVEC with PBMC; actives raise or lower the signal. A digest of the protocol: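 Endpoint derived by fitting increases or decreases versus DMSO controls. CD40 is detected by fluorescence ELISA in a human vascular co-culture of endothelium and PBMC at 24 h.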

Read-out in the next test: CD69, CD69 (gene 969)
Put plainly: BSK_SAg_CD69: BioMAP Diversity Plus: SAg Assay for CD69 Biomarker Activity (AID 2283089).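 As to AC50: cell surface CD69 protein quantified by ELISA with fluorescence detection.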 To be noted: primary human HUVEC with PBMC; actives raise or lower the signal. Put shortly:
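ELISA, fluorescence read-out: CD69 on human umbilical vein endothelial cell + PBMC co-culture, 24 h post-dosing. Gain or loss of signal fitted bidirectionally against DMSO baseline.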

Read-out in test [17]: Monocyte Chemoattractant Protein-1 (MCP1), CCL2 (gene 6347)
The test is described as follows: BSK_SAg_MCP1: BioMAP Diversity Plus: SAg Assay for Monocyte Chemoattractant Protein-1 (MCP1) Biomarker Activity (AID 2283090). The settings on record: primary human HUVEC with PBMC; actives raise or lower the signal. A digest of the protocol:
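MCP-1 levels in the endothelial–PBMC SAg co-culture were quantified by ELISA at 24 h post-dosing; both increases and decreases versus DMSO scored. Cytotoxicity monitored by SRB total protein in parallel cultures.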

Read-out in test [18]: E-selectin (Homo sapiens) (UniProt P16581)
The test is described as follows: BSK_SAg_Eselectin: BioMAP Diversity Plus: SAg Assay for Eselectin Biomarker Activity (AID 2283091). The settings on record: primary human HUVEC with PBMC; actives raise or lower the signal. A digest of the protocol: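 Endpoint values derive from bidirectional fitting relative to DMSO, using ELISA-measured E-selectin in a human vascular co-culture (umbilical vein endothelium plus PBMC) sampled 24 h after dosing.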

E-selectin (Homo sapiens), sequence (P16581 whole entry, looked up): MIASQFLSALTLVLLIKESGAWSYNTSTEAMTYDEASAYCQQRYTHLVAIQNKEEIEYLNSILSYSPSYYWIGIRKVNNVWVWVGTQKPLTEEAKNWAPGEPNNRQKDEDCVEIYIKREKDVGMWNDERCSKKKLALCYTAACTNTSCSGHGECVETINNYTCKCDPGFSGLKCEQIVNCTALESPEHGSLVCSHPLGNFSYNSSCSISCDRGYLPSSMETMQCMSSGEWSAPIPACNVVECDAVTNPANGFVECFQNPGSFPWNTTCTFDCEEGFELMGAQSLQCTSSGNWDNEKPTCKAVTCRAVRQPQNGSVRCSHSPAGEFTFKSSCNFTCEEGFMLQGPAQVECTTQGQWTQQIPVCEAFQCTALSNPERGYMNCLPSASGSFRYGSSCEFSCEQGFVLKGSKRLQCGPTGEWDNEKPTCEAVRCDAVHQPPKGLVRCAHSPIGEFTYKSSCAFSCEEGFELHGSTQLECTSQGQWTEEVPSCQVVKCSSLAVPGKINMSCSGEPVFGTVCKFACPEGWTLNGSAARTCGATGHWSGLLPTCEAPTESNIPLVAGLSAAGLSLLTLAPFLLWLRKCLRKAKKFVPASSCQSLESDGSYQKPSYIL
Tumor necrosis factor (Homo sapiens), sequence (P01375 whole entry, looked up): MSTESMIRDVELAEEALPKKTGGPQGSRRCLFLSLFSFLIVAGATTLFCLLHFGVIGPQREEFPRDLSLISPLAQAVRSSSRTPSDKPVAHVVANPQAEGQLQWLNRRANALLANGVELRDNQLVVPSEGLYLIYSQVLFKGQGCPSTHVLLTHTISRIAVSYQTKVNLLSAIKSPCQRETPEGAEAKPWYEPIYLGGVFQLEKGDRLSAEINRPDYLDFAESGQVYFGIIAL

Regarding `CCCCCCCCCCCCCCCS(=O)(=O)Oc1ccccc1`, the outcome was “inactive” in [1]; “inactive” in [2]; “inactive” in [3]; “inactive” in [4]; “inactive” with CD40, CD40 (gene 958) [5]; “inactive” in test [6]. Also, the outcome in [7], in test [8], in [9], in [10], in test [11] and in test [12] was inactive. Moreover, the outcome in test [13] was “inactive”; in test [14] it was “inactive”; in [15], “inactive”; with CD38, CD38 (gene 952) it was “inactive”; with CD40, CD40 (gene 958) [16], “inactive”; in the test with CD69, CD69 (gene 969), “inactive”. In addition, in test [17], the result was inactive.

With `COc1ccc([N+](=O)[O-])cc1N`, the outcome is “inactive” in test [1]; “inactive” in test [2]; “inactive” in test [3]; “inactive” in test [4]; “inactive” with CD40, CD40 (gene 958) [5]; “inactive” in test [6]. Besides, the outcome in test [8], in test [9], in test [10], in test [11], in test [12] and in test [13] was inactive. In addition, the outcome is “inactive” in [14]; “inactive” in test [15]; “inactive” with CD38, CD38 (gene 952); “inactive” with CD40, CD40 (gene 958) [16]; “inactive” with CD69, CD69 (gene 969); “inactive” in [17]. Further, the outcome in test [18] was inactive.

One may read the AC50 as the concentration at which the activity in the assay is half-maximal. Regarding `CCc1nn(C2CCCCC2)c2cc(C3(C#N)CCC(C(=O)O)CC3)ccc12` (configuration not stated), the outcome in test [1], in [11] and in test [13] was inactive. For the same compound, the AC50 in [2] is 20 µM (active); in [3], 8.4 µM (active); in [4] it was 11.3 µM (active); with CD40, CD40 (gene 958) [5] it was 2.51 µM (active); in test [6], 16.1 µM (active); in test [8], 4.2 µM (active). In addition, the AC50 in test [9] is 1.15 µM (active); in test [10], 10.1 µM (active); in [12], 1.85 µM (active); in test [14], 0.358 µM (active); in test [15] it was 2.43 µM (active); with CD38, CD38 (gene 952) it was 20 µM (active). The AC50 was 10.6 µM (active) with CD40, CD40 (gene 958) [16]; 5.47 µM (active) with CD69, CD69 (gene 969); 4.61 µM (active) in test [17]; 1.78 µM (active) in [18].
